Assay results published in PubChem BioAssay AID1159580 (chemical genetic matrix, 2015).
Several values for one entry are separate records, joined by “and”; a condition that tells them apart may be missing. Equal entries are not always repeated. About 2,000 (36%) of roughly 5,500 compounds were called active. Another 18% or so got no clear call; they are omitted. No stated cut-off is given here; in the data, active means normalized growth mostly below about 0.91 (no sharp cut-off); inconclusive means no clear call, values can overlap the other calls; inactive means mostly above about 0.92. The list shows a part of the results.

Assay: chemical genetic growth profiling, strain panel (AID 1159580);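 further: tested at 20 µM; growth read once vehicle control cultures reached saturation at 30 °C; 1 = growth at the plate median or of vehicle wells; lower values mean less growth of the strain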
Conditions: S. cerevisiae deletion strains, growth OD

Measured: normalized growth

CC(=O)O[C@H]1CC[C@@]2(C)C(CC[C@]3(C)C2CC=C2C4CC(C)(C)CC[C@]4(C)CC[C@]23C)C1(C)C (stereo partly drawn)
inactive: locus YAL013W, strain DEP1, hits give low values 1.02 | locus YAL021C, strain ccr4, hits give low values 0.919 | locus YAL026C, strain drs2, hits give low values 1.01 | locus YAL030W, strain snc1, hits give low values 0.979 | locus YBL061C, strain skt5, hits give low values 0.996 | locus YBR009C, strain hhf1, hits give low values 0.973 | locus YBR021W, strain FUR4, hits give low values 1.01 | locus YBR023C, strain chs3, hits give low values 0.982 | locus YBR171W, strain sec66, hits give low values 0.99 | locus YBR229C, strain ROT2, hits give low values 1 | locus YBR231C, strain swc5, hits give low values 1.01 | locus YBR279W, strain paf1, hits give low values 0.999 | locus YCL011C, strain gbp2, hits give low values 0.962 | locus YCL016C, strain dcc1, hits give low values 0.964 | locus YCL029C, strain bik1, hits give low values 1 | locus YCL061C, strain MRC1, hits give low values 0.99 | locus YCL069W, strain vba3, hits give low values 0.978 | locus YCR088W, strain abp1, hits give low values 0.991 | locus YDL005C, strain med2, hits give low values 0.988 | locus YDL035C, strain GPR1, hits give low values 1.03 | locus YDL040C, strain nat1, hits give low values 0.989 | locus YDL074C, strain BRE1, hits give low values 1.06 | locus YDL101C, strain DUN1, hits give low values 1.02 | locus YDL185W, strain tfp1, hits give low values 1.02 | locus YDL192W, strain arf1, hits give low values 1 | locus YDR001C, strain nth1, hits give low values 0.968 | locus YDR069C, strain doa4, hits give low values 0.971 | locus YDR101C, strain arx1, hits give low values 0.997 | locus YDR137W, strain rgp1, hits give low values 0.973 | locus YDR150W, strain NUM1, hits give low values 1.01 | locus YDR159W, strain sac3, hits give low values 0.998 | locus YDR162C, strain NBP2, hits give low values 1.03 | locus YDR195W, strain ref2 0.953 | locus YDR297W, strain sur2, hits give low values 1 | locus YDR318W, strain mcm21, hits give low values 1.01 | locus YDR334W, strain swr1, hits give low values 0.98 | locus YDR335W, strain msn5, hits give low values 0.989 | locus YDR388W, hits give low values 1.02 | locus YDR392W, strain spt3, hits give low values 0.889 | locus YDR502C, strain sam2, hits give low values 1.02 | locus YEL003W, strain gim4, hits give low values 1.02 | locus YEL037C, strain rad23, hits give low values 0.978 | locus YEL061C, strain CIN8 (second series), hits give low values 0.978 | locus YER015W, strain faa2, hits give low values 0.981 | locus YER016W, strain bim1, hits give low values 0.992 | locus YER110C, hits give low values 1.01 | locus YER111C, strain swi4, hits give low values 0.99 | locus YER155C, strain BEM2 (second series), hits give low values 1.02 | locus YER155C, strain BEM2, hits give low values 1.01 | locus YER167W, strain BCK2, hits give low values 1 | locus YFR010W, strain ubp6, hits give low values 0.992 | locus YGL078C, strain dbp3, hits give low values 1.06 | locus YGL086W, strain mad1, hits give low values 1.01 | locus YGL167C, strain pmr1, hits give low values 0.975 | locus YGL173C, strain kem1, hits give low values 1 | locus YGL227W, strain vid30, hits give low values 0.987 | locus YGL240W, strain doc1, hits give low values 1.01 | locus YGL248W, strain PDE1, hits give low values 1.02 | locus YGL253W, strain hxk2, hits give low values 1.02 | locus YGR078C, strain PAC10, hits give low values 1.03 | locus YGR135W, strain pre9, hits give low values 1.04 | locus YGR252W, strain gcn5, hits give low values 1.08 | locus YHR013C, strain ard1, hits give low values 0.943 | locus YHR027C, strain rpn1, hits give low values 0.983 | locus YHR030C, strain SLT2, hits give low values 1.01 and 1.03 | locus YHR079C, strain IRE1 (second series), hits give low values 1.01 | locus YHR079C, strain IRE1, hits give low values 1.03 | locus YHR094C, strain hxt1, hits give low values 1.02 | locus YHR129C, strain ARP1, hits give low values 1.01 | locus YHR142W, strain chs7, hits give low values 0.959 | locus YHR200W, strain rpn10, hits give low values 1.02 | locus YIL066C, strain RNR3, hits give low values 1.01 | locus YIL073C, strain SPO22, hits give low values 1.04 | locus YIL125W, strain kgd1, hits give low values 1.01 | locus YIR030C, strain dcg1, hits give low values 1.04 | locus YJL092W, strain hpr5, hits give low values 0.975 | locus YJL095W, strain BCK1 (second series), hits give low values 0.986 | locus YJL095W, strain BCK1, hits give low values 1.04 and 1.02 | locus YJL115W, strain asf1, hits give low values 0.968 | locus YJL129C, strain trk1, hits give low values 0.993 | locus YJL134W, strain LCB3, hits give low values 1.01 | locus YJL154C, strain vps35, hits give low values 0.975 | locus YJL164C, strain tpk1, hits give low values 0.949 | locus YJL166W, strain qcr8, hits give low values 0.999 | locus YJL168C, strain set2, hits give low values 1.02 | locus YJL187C, strain SWE1 (second series), hits give low values 1.03 | locus YJL187C, strain SWE1, hits give low values 0.986 | locus YJR043C, strain POL32, hits give low values 1.01 | locus YJR066W, strain TOR1, hits give low values 0.976 | locus YKL009W, strain mrt4, hits give low values 1 | locus YKL068W, hits give low values 1.02 | locus YKL085W, strain MDH1 (second series), hits give low values 1.01 | locus YKL085W, strain MDH1, hits give low values 1.01 | locus YKL160W, strain elf1, hits give low values 0.963 | locus YKL190W, strain CNB1, hits give low values 1.01 | locus YKR001C, strain vps1, hits give low values 0.997 | locus YKR026C, strain gcn3, hits give low values 0.991 | locus YKR091W, strain srl3, hits give low values 0.986 | locus YLL001W, strain dnm1, hits give low values 0.978 | locus YLL026W, hits give low values 0.978 | locus YLL041C, strain sdh2, hits give low values 0.976 | locus YLR027C, strain aat2, hits give low values 0.989 | locus YLR039C, strain RIC1, hits give low values 0.999 | locus YLR058C, strain SHM2, hits give low values 1.02 | locus YLR102C, strain apc9, hits give low values 1 | locus YLR113W, strain HOG1, hits give low values 1 | locus YLR221C, strain rsa3, hits give low values 1.03 | locus YLR258W, strain gsy2, hits give low values 0.962 | locus YLR262C, strain YPT6 (second series), hits give low values 0.976 | locus YLR262C, strain YPT6, hits give low values 1.01 | locus YLR268W, strain sec22, hits give low values 1.02 | locus YLR320W, strain mms22, hits give low values 1.05 | locus YLR342W, strain FKS1, hits give low values 0.991 | locus YLR357W, strain rsc2, hits give low values 0.973 | locus YLR370C, strain arc18, hits give low values 0.967 | locus YLR371W, strain rom2, hits give low values 1.02 | locus YLR384C, strain iki3, hits give low values 1 | locus YLR418C, strain cdc73, hits give low values 1.05 | locus YML016C, strain PPZ1, hits give low values 0.996 | locus YML032C, strain rad52, hits give low values 1 | locus YML120C, strain ndi1, hits give low values 0.96 | locus YML124C, strain tub3, hits give low values 1.01 | locus YMR058W, strain fet3, hits give low values 0.996 | locus YMR078C, strain ctf18, hits give low values 1.03 | locus YMR125W, strain sto1, hits give low values 0.948 | locus YMR129W, hits give low values 0.988 | locus YMR205C, strain PFK2, hits give low values 0.959 | locus YMR223W, strain ubp8, hits give low values 1.02 | locus YMR231W, strain pep5, hits give low values 0.994 | locus YMR263W, strain SAP30, hits give low values 1.03 | locus YMR307W, strain GAS1, hits give low values 1.11 | locus YNL067W, strain RPL9B, hits give low values 1.04 | locus YNL071W, strain lat1, hits give low values 0.982 | locus YNL153C, strain GIM3, hits give low values 1.03 | locus YNL183C, strain NPR1, hits give low values 0.964 | locus YNL209W, strain ssb2, hits give low values 0.984 | locus YNL233W, strain BNI4, hits give low values 1.02 | locus YNL248C, strain rpa49, hits give low values 0.918 | locus YNL250W, strain rad50, hits give low values 1.02 | locus YNL271C, strain bni1, hits give low values 1.03 | locus YNL298W, strain CLA4, hits give low values 1.03 | locus YNL307C, strain MCK1, hits give low values 1.02 | locus YNL322C, strain KRE1 (second series), hits give low values 0.982 | locus YNR049C, strain mso1, hits give low values 0.966 | locus YNR052C, strain pop2, hits give low values 1.02 | locus YOL012C, strain htz1 1.53 | locus YOL147C, strain pex11, hits give low values 1.01 | locus YOR001W, strain rrp6, hits give low values 1.01 | locus YOR061W, strain CKA2, hits give low values 1.02 | locus YOR069W, strain VPS5, hits give low values 1.01 | locus YOR070C, strain gyp1, hits give low values 1.02 | locus YOR080W, strain dia2, hits give low values 1 | locus YOR083W, strain WHI5, hits give low values 0.957 | locus YOR106W, strain vam3, hits give low values 0.929 | locus YOR136W, strain idh2, hits give low values 1.01 | locus YOR144C, strain elg1, hits give low values 1.01 | locus YOR184W, strain ser1, hits give low values 1.01 | locus YOR231W, strain MKK1, hits give low values 1 | locus YOR265W, strain rbl2, hits give low values 0.998 | locus YOR270C, strain vph1, hits give low values 1.03 | locus YOR290C, strain snf2, hits give low values 0.906 | locus YOR316C, strain cot1, hits give low values 1.01 | locus YPL051W, strain arl3, hits give low values 1.01 | locus YPL078C, strain atp4, hits give low values 0.945 | locus YPL106C, strain sse1, hits give low values 0.94 | locus YPL240C, strain hsp82, hits give low values 0.995 | locus YPL241C, strain CIN2, hits give low values 1.01 | locus YPL256C, strain CLN2, hits give low values 1.06 | locus YPR119W, strain clb2, hits give low values 1.02 | locus YPR141C, strain kar3, hits give low values 1.02 | locus YPR163C, strain tif3, hits give low values 1.02 | locus YPR167C, strain met16, hits give low values 1.02 | strain wtn01, hits give low values 1.02
